The values that follow come from article PMC7862700, “An all-to-all approach to the identification of sequence-specific readers for epigenetic DNA modifications on cytosine”.

Holding throughout (experiment): DAPPL (digital affinity profiling via proximity ligation, sequencing); 10 mM Tris-HCl pH 7.5, 50 mM NaCl, 1 mM DTT, 4% glycerol, room temperature, 30 min; GST-TFs on glutathione beads, 16-mer random dsDNA library, 0.1% formaldehyde crosslink after washing; high values mean tight binding
Holding throughout (conditions): protein: recombinant; tags: N-terminal GST; dsDNA, one strand shown

The target in one assay is T1, FLI1 (Homo sapiens, UniProt Q01543 1-452).
T1 sequence: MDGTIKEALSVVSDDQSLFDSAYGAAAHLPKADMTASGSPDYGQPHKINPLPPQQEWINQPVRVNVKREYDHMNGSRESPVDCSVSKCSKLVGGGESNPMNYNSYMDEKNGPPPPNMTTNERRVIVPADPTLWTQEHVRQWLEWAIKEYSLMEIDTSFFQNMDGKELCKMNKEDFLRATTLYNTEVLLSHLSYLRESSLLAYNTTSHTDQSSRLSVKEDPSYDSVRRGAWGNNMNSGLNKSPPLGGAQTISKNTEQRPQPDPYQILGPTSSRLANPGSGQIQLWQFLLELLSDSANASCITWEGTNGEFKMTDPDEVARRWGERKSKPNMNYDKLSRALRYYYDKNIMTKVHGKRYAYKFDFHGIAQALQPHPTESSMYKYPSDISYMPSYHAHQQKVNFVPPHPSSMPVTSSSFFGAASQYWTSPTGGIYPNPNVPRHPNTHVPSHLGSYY
The method in brief:
(§1)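 In yeast, human transcription factors were expressed with a GST fusion, then pulled down on glutathione beads and given DNA barcodes. Pooled with a tag-only sample, they were exposed to 200 nmole of a 16-mer random double-stranded DNA library (Tris/NaCl/DTT/glycerol buffer, room temperature, 30 min), washed, crosslinked with 0.1% formaldehyde, proximity-ligated using BsaI/T4 ligase for 1 h at 37 °C, PCR-amplified and read on an Illumina NextSeq500. Each hexamer's frequency of reads for a factor, divided by the matching frequency for the tag-only sample, gives the binding signal.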

In another assay the target is T2, ELK1 (Homo sapiens, UniProt P19419 1-428).
T2 sequence: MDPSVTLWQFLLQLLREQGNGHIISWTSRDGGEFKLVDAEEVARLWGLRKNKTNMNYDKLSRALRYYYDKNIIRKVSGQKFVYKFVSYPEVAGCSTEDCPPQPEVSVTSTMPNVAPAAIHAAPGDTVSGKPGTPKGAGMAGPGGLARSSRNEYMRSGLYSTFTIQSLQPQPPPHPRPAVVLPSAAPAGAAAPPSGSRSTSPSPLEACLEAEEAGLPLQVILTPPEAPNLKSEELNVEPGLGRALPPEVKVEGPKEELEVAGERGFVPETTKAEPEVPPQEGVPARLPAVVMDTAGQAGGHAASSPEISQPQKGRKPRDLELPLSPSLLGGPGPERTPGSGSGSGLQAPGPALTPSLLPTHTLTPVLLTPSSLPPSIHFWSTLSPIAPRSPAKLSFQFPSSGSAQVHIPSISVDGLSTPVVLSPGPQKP
Summed up:
as §1

Another assay deals with T3, GABPA (Homo sapiens, UniProt Q06546 1-454).
T3 sequence: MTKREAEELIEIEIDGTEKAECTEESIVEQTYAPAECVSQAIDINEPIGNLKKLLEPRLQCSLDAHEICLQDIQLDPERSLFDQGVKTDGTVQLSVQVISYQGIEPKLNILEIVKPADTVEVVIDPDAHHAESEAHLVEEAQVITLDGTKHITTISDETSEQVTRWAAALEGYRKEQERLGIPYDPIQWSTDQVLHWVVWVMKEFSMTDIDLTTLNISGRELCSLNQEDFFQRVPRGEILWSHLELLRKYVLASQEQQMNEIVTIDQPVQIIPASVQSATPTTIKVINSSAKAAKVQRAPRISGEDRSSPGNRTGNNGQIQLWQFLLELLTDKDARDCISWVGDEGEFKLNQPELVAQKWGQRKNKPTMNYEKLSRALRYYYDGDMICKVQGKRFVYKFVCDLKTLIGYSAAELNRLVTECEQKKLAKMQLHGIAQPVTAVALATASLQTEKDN
The method in brief:
as §1

For a further assay, the target named is T4, ERG (Homo sapiens, UniProt P11308 1-479).
T4 sequence: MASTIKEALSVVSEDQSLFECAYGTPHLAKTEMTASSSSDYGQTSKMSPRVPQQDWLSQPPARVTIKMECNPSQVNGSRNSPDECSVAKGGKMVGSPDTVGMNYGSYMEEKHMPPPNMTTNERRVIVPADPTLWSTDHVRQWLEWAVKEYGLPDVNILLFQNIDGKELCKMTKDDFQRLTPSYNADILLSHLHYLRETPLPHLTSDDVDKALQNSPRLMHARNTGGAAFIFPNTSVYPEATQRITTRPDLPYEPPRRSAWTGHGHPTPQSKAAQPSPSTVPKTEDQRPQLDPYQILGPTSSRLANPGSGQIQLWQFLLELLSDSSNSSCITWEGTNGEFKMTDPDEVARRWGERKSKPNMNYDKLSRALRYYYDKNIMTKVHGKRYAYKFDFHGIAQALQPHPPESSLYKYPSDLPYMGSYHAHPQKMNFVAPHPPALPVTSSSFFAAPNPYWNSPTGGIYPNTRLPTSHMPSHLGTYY
The method in brief:
as §1

Another assay has as its target ELF1 (Homo sapiens, UniProt P32519 1-619). Summed up: as §1
The target in a further assay is T5, EHF (Homo sapiens, UniProt Q9NZC4 1-300).
T5 sequence: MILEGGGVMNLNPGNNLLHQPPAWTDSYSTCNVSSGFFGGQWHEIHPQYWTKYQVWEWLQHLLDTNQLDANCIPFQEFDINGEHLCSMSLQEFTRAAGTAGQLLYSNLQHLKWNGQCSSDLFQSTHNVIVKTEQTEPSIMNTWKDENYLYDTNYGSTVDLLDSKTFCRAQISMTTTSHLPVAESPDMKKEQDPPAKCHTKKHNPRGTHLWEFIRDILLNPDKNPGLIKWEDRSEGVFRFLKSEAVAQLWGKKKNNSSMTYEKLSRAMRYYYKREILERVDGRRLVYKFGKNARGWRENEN
The method in brief:
as §1

The next assay addresses SPI1 (Homo sapiens, UniProt P17947 1-270). The method in brief: as §1
Another assay deals with SPIB (Homo sapiens, UniProt Q01892 1-262). The method in brief: as §1
A further assay has as its target T6, ELK3 (Homo sapiens, UniProt P41970 1-407).
T6 sequence: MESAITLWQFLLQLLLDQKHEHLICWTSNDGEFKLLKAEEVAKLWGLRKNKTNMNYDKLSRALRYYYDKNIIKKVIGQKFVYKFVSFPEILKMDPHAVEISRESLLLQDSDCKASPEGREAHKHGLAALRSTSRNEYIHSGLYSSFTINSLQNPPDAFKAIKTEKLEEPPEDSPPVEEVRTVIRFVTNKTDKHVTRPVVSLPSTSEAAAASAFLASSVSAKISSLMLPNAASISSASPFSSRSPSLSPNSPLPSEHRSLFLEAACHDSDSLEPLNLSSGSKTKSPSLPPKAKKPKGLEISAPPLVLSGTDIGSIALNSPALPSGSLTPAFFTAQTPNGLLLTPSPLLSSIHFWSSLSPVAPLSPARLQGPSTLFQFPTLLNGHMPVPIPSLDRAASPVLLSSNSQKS
Summed up: as §1

Chain of SPIB (Q01892 whole entry): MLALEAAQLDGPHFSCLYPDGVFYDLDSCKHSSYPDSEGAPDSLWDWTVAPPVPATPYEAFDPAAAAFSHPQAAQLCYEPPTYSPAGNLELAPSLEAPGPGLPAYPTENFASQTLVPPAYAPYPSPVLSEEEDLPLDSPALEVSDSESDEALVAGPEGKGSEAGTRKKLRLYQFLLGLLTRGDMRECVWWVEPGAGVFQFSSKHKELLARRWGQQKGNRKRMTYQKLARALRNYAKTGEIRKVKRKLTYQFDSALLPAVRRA
Chain of ELF1 (P32519 whole entry): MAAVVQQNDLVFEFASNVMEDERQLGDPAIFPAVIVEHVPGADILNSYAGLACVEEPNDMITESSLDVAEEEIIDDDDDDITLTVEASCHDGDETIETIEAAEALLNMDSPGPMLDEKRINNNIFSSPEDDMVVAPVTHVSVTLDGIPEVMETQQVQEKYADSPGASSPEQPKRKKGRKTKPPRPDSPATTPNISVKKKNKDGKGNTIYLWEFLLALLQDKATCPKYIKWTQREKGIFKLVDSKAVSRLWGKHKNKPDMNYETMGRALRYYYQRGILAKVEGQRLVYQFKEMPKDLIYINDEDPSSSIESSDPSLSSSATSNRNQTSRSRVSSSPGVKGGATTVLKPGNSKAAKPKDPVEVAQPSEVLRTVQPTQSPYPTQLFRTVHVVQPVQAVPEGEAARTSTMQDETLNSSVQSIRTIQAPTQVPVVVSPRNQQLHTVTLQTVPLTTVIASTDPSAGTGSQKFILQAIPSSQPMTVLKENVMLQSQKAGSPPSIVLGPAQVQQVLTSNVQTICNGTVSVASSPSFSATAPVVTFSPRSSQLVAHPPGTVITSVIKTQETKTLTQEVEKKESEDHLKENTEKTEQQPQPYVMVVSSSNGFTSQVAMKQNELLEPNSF

Consider TCGTTC, for which the binding signal with FLI1 is 1.17 fold enrichment (6-mer frequency, TF over GST control); in the assay with ELK1, 1.15 fold enrichment (6-mer frequency, TF over GST control); with GABPA, 1.33 fold enrichment (6-mer frequency, TF over GST control); in the assay with ERG, 1.27 fold enrichment (6-mer frequency, TF over GST control); in the assay with ELF1, 1.15 fold enrichment (6-mer frequency, TF over GST control); with EHF, 1.23 fold enrichment (6-mer frequency, TF over GST control). In addition, the binding signal with SPI1 is 1.17 fold enrichment (6-mer frequency, TF over GST control); in the assay with SPIB, 1.23 fold enrichment (6-mer frequency, TF over GST control); in the assay with ELK3, 1.23 fold enrichment (6-mer frequency, TF over GST control).
